Source: PubChem
Shown are actives, neighbours in structure and some others; about 8.3% of the full set was active somewhere.
HCMV inh – inhibitors of human cytomegalovirus; HFF cells, HCMV-luciferase reporter, 72 h; stronger effect = lower value; activity change, negative = inhibition, % at 57.5 µM; hit rate 4.5% among 410,000; AID 1259415; in the data active means activity change below about -60%; inconclusive means no clear call, values can overlap the other calls; inactive means above about -39%
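Cell-based, HFFs, 1000 cells/well, 16 h 37C; cpds in DMSO + HCMV-luc, MOI 1 PFU/cell; 72 h 37C; OneGlo luminescence after 5 min RT; norm. to buffer vs Salinomycin 10uM.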
FMDV inh – antivirals against foot and mouth disease virus | FMDV antiviral cell-based qHTS | Potency, µM (top dose mostly 57.9 µM), for the others: at the top dose activity change, negative = inhibition, actives largely listed as inhibitors | hit rate 1.2% among 410,000; calls by dose curve; tested in HEK293T cells; further: read-out not given here; potency means the concentration at half of the fitted maximal effect; nearly all actives have a fitted effect of over 45% in size
Marburg entry inh – Marburg virus entry inhibition. Marburg virus pseudotyped entry inhibition, cell reporter. Potency, µM (series often up to 37.8 µM), without a hit: top-dose activity change, negative = inhibition, most hits filed as inhibitors. hit rate 1.8% among 300,000. AID 540276; calls by dose curve; tested in HEK293 cells; further: potency means the concentration at half of the fitted maximal effect
HCV inh – blocks hepatitis C virus; Huh7.5.1 HCVcc-Cre infection, luciferase reporter, 44 h; Potency, µM (series often up to 41.8 µM), without a hit: at the top dose activity change, negative = inhibition, most hits filed as inhibitors; hit rate 3.4% among 340,000; AID 651820; further: potency means the concentration at half of the fitted maximal effect
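After 44 h co-culture of compound, cells and HCVcc-Cre (~0.5 moi), substrate is added for 15 min at room temperature and luciferase measured over 15 sec. Cells were seeded at 1,000/well and pre-cultured 4 h.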
Giardia FBPA inh – blocks Giardia fructose-bisphosphate aldolase activity. A8B2U2. Potency, µM (titrated, usually from 59.6 µM), without a hit: at the top dose activity, negative = inhibition, usual class: inhibitors. hit rate 0.71% among 290,000. purified Giardia FBPA; further: potency means the concentration at half of the fitted maximal effect; nearly all actives have a fitted effect of over 55% in size
Target sequence (A8B2U2 whole entry, looked up): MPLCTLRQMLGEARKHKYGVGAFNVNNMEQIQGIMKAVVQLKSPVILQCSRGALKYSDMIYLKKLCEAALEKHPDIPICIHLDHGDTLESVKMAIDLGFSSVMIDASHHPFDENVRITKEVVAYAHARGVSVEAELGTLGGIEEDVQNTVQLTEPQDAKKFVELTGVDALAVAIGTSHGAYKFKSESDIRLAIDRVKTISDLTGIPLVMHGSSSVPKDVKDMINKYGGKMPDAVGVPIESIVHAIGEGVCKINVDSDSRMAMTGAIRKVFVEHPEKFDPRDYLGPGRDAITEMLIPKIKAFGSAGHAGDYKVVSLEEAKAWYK
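40 nM FBPA preincubated 10 min at RT with compound (up to 57.5 uM final), then substrate plus GAPDH/TPI/NAD/arsenate coupling and diaphorase/resazurin added. Fluorescence read after 20 min at RT, 525/598 nm.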
Lassa entry inh – blocks Lassa virus binding to or entry into cells; Lassa virus pseudotype entry inhibition, cell reporter; Potency, µM (doses to about 37.9 µM), without a hit: top-dose activity change, negative = inhibition, actives largely listed as inhibitors; hit rate 1.2% among 300,000; AID 540256; calls by dose curve; tested in HEK293 cells; further: potency means the concentration at half of the fitted maximal effect; nearly all actives have a fitted effect of over 50% in size
An asterisk follows results filed as active; ? = inconclusive; . = no result shown; [ ] = another dose, or the depositor's remark. Unless noted, the call rests on the fitted dose curve; in most records, active means well fitted curve in the direction sought with a large enough effect; inconclusive means small, poorly fitted or top-dose-only effect, or another doubt; inactive means no such curve, though single readings can be large; an effect the other way counts as inactive or inconclusive. On the % scale 0 is the no-effect control and ±100 the full control effect.

SMILES	HCMV inh	FMDV inh	Marburg entry inh	HCV inh	Giardia FBPA inh	Lassa entry inh
Cc1ccc2c(c1)cc(CN(C)Cc1nc(C)cs1)c(=O)n2C	.	6.0%	.	.	.	.
C[C@@H](N)[C@@H](O)c1ccc(O)c(O)c1	.	.	12.5µM*	.	.	?
COc1ccc(CCNc2cc(C)nc3c(-c4ccccc4)c(C)nn23)cc1OC	-18.5	0.0%	-35.9%	11.2µM*	-20.5%	0.6%
CC(=O)Nc1cncc(-c2ccccc2F)n1	-95.5*	-20.2%	.	.	.	.
Cc1cccc(-c2nnc(SCC(=O)N3c4ccccc4CCc4ccccc43)n2C)c1	-70.2*	-6.3%	?	?	10.1%	-26.5%
COc1ccc2c(c1)OCC(Cc1ccc(OC)c(O)c1)C2=O (stereo not drawn)	.	10.7%	.	.	0.7%	.
CN(C)c1ccc(CNS(=O)(=O)c2ccc(-c3cc(C(F)(F)F)on3)s2)cc1	-25.9	-13.4%	.	.	.	-0.6%[46.1 µM]
Cc1ccc(NCc2cccn2-c2nnc(N3CCC(C(=O)NCCC(C)C)CC3)s2)cc1	-67.5*	?	-10.6%[46.1 µM]	.	.	.
CN(C)c1nc(OCCNC(=O)Nc2ccccc2)nc(N2CCOCC2)n1	-14.9	-4.6%	0.6%	?	-1.7%	.
Fc1ccccc1Oc1nc(-c2ccncc2)nc2ccccc12	-33.4	-29.7%	.	0.562µM*	3.4%	.
COc1ccc2c(c1)sc1ncc(C(=O)NCc3ccc(Cl)cc3)c(=O)n12	-2.4	-4.0%	-1.9%[46.1 µM]	.	.	.
Cc1nc(C(=O)Nc2cc(F)cc(Cl)c2)sc1C1(C)CC(c2ccccc2)=NO1 (stereo not drawn)	?	?	.	14.1µM*	.	.
O=C(OCc1ccccc1)c1cc(S(=O)(=O)N2CCCCC2)ccc1N1CCOCC1	-23.1	?	?	?	.	?
Cc1nnc2c(N3CCN(c4ccccc4F)CC3)nc3ccccc3n12	-14.7	-26.8%	.	.	.	?
Cc1ccccc1S(=O)(=O)Cc1ccc(C(=O)N2CCN(c3ccccc3F)CC2)o1	-33.8	?	?	10µM*	-13.9%	?
Cc1cc(Nc2ccc(Cl)cc2)nc(NCc2ccccc2)n1	-31.3	31.6µM*	?	?	-2.9%	?
c1cncc(CNc2ncnc3ccc(-c4ccoc4)cc23)c1	-82.5*	0.0%	.	.	0.0%	.
C=CCOC(=O)N[C@H](c1ccc(-c2ccccc2)cc1)[C@H](C)C=CCC(=O)OC	.	.	-3.8%[14.2 µM]	.	.	?
Cc1ccc(CNC(=O)Cn2cc(S(=O)(=O)Cc3ccccc3F)c3ccccc32)cc1	0.0	-1.5%	.	.	.	13.7%[46.1 µM]
Cc1cc(NC2CCCC2)n2nc(C)c(-c3ccccc3)c2n1	18.2	-10.1%	?	?	8.3%	9.0%[46.1 µM]
CC1CCN(CC(O)COCCC23CC4CC(CC(C4)C2)C3)CC1 (stereo not drawn)	-74.6*	.	6.51µM*	35.5µM*	0.3%	?
Cc1ccc(C2CC(=O)Oc3ccc(C(C)(C)C)cc32)cc1 (stereo not drawn)	.	.	.	.	5.3%[89.2 µM]	.
COCC1CCN(C(=O)c2oc3c(F)cccc3c2C)C1 (stereo not drawn)	11.5	31.6%	.	-5.5%	-3.8%	.
CCOC(=O)c1cc(-c2ccccc2)sc1NC(=O)C(C)OC(=O)c1cccc(S(=O)(=O)N(C)C)c1 (stereo not drawn)	-28.5	-9.3%	-3.5%	?	2.0%	-0.3%
COc1cc(OC)c(C(=O)O/N=C(\N)c2ccc(C)cc2)cc1OC	20.1	18.9%	7.94µM*	11.2µM*	-8.4%	?
SMILES	HCMV inh	FMDV inh	Marburg entry inh	HCV inh	Giardia FBPA inh	Lassa entry inh
Nc1ccc(C(=O)N2CCCC2)cc1	16.2	0.0%	-16.5%	-5.7%	-2.9%	-1.1%
CN(C)CCOc1nc(-c2ccccc2)nc2c1oc1ccccc12	-76.8*	0.0%	?	?	-0.3%	?
O=C(N/N=C/c1cc(Cl)cc([N+](=O)[O-])c1O)NC12CC3CC(CC(C3)C1)C2	8.7	22.4µM*	?	24.6%	-7.2%	11.3%
C=C1OC(CO)(n2cnc3c(N)ncnc32)C(O)C1O (stereo not drawn)	.	.	.	.	3.0%	.
O=C(c1ccco1)C(O)c1ccco1 (stereo not drawn)	-61.8*	-4.4%	.	-2.7%	-4.2%	.
CCCCn1cc(S(=O)(=O)c2cc(C)ccc2C)c(=O)c2cc(F)c(N3CCC(C)CC3)cc21	22.4	13.2%	.	.	.	?
Cc1ncc2c(c1CNC(=O)/C=C/c1cccs1)CCN(C(=O)C1CC(=O)OC13CCCCC3)C2 (stereo not drawn)	.	-1.0%	.	.	.	.
